# Tested on: HepG2
# Assay: GSK_TCMDC: Percent inhibition of human HepG2 cell line. Test compounds present at 10uM.
# Format: functional
row,Compound,Inhibition [%]
1,O=C(/C=C/c1ccc(-c2nc3ccc(Cl)cc3[nH]2)cc1)NC1CCN(Cc2ccccc2)CC1,3
2,COc1ccc(CN2CCC(NCc3cccc([N+](=O)[O-])c3)CC2)cc1.O=C(O)C(F)(F)F,6
3,CCCCCCCN1CC[C@@H](CCCc2ccnc3ccc(OCCC4CCNCC4)cc23)[C@@H](CC)C1.Cl,94
4,CC(C)(C)c1cc([N+](=O)[O-])cc(C(=O)Nc2ccccc2C(F)(F)F)c1O,74
5,CCCN(CC1CC1)c1nc(C)nc2c(-c3ccccc3)cc(C)cc12,72
6,O=C(Nc1cccc(CN2CCCN(CC3CC3)CC2)c1)c1ccc(-c2ccccc2)cc1.O=C(O)C(F)(F)F,15
7,O=C(CNC1CCCCC1)Nc1cccc(C(=O)Nc2cccc(C(F)(F)F)c2)c1.O=C(O)C(=O)O,17
8,NC(=O)c1cccc(C(=O)Nc2cccc(-c3ccc(-c4nc5ccccc5[nH]4)s3)c2)c1,37
9,CCc1ccc(C(=O)NC(=O)c2ccccc2O)cc1,0
10,COc1ccc(-c2ccc(CNC(=O)c3cccc(C#N)c3)c(F)c2)cc1CN1CCCN(C)CC1.O=C(O)C(F)(F)F,8
11,Nc1nccc2ccc(-c3ccc(Oc4ccccc4)cc3)cc12.O=C(O)C(F)(F)F,36
12,COc1cccc(C(=O)Nc2ccc(Nc3nc(C)cc(N(C)C)n3)cc2)c1,1
13,O=C(CCc1c[nH]cn1)Nc1ccc(-c2ccc(-c3nc4ccccc4[nH]3)cc2)cc1,46
14,COc1ccc(N2C(N)=NC(N)=NC2(C)C)cc1OC.Cl,13
15,CCCCCCn1c(Sc2ccc(C#N)c([N+](=O)[O-])c2)nnc1-c1cccc(Cl)c1,17
16,COc1c(C(=O)NC2CCN(Cc3ccccc3)C2)cnc2ccccc12.Cl (configuration not stated),2
17,Cc1cccc(C)c1C1CCN(CCCCNC(=O)c2cc3ccccc3[nH]2)CC1,46
18,COc1cc2nc(NCCc3cccc(Cl)c3)nc(NCc3ccccc3)c2cc1OC,97
19,Cl.O=S(=O)(c1cccc(F)c1)c1ccc(Nc2ncnc3cc(Br)sc23)cc1Cl,20
20,COc1ccc2nccc([C@@H](O)CN3CCC(NCc4cc5oc(=O)[nH]c5cc4Cl)CC3)c2c1.O=C(O)C(=O)O,1
21,Cl.O=C1Nc2ccc3ncccc3c2/C1=C/Nc1ccc(N2CCN(CCO)CC2)cc1,34
22,CC(=O)Nc1ccc(CN2CCC(CNC(=O)c3cc(-c4cccc(C(F)(F)F)c4)cs3)C2)cc1.O=C(O)C(F)(F)F (configuration not stated),24
23,NC(=O)C1CCN(Cc2cccc(-c3cccc(-c4nc5cc(C(F)(F)F)ccc5[nH]4)c3)c2)CC1.O=C(O)C(F)(F)F,16
24,COCc1nc(-c2ccccc2)nc(N2CCN(C(=O)NC(C)C)CC2)c1Cc1ccccc1F,35
25,O=C(N[C@@H](Cc1ccccc1)C(=O)NCc1cccc(C(F)(F)F)c1)c1ccc(O)c(-c2ccc(Cl)c(Cl)c2)c1,0
26,CC(OC(=O)c1ccc(C(=O)NCC2CC2)cc1)C(C)(C)C (configuration not stated),10
27,FC(F)(F)c1cccc(CCNc2nccc(NCc3ccc(Cl)cc3Cl)n2)c1,8

# Source: ChEMBL document CHEMBL1157539, “Thousands of chemical starting points for antimalarial lead identification” (Nature, 2010)
